Measurements: PubChem BioAssay (NCATS)
Inconclusive results are not listed. Entries that show only a call come without a potency. Activity calls are given as the source filed them. The call rests on the fitted dose curve; in most records, active means well fitted inhibition curve with a large enough effect; inconclusive means small, poorly fitted or top-dose-only effect; inactive means flat fitted curve, though single readings scatter.

Molecular target: Ubiquitin carboxyl-terminal hydrolase 1 (Homo sapiens) (UniProt O94782)
Experiment: Inhibitors of USP1/UAF1: Pilot qHTS (AID 504865);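 further: rhodamine fluorescence freed from ubiquitin-rhodamine substrate followed over time; top concentration of the series differs between compounds; nearly all actives have a fitted effect of over 35% in size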
Conditions: purified USP1/UAF1, Ub-rhodamine cleavage fluorescence; series mostly up to 114 µM
Method in brief: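 USP1/UAF1 complex (1nM) preincubated with compound 15 min at room temperature, then Ub-Rho substrate (150nM final) added. Fluorescence read kinetically at 480/540 nm, 6 reads every 60 seconds. Buffer: 50mM HEPES pH 7.8, 0.5mM EDTA, 0.1 mg/ml BSA, 1mM TCEP, 0.01% Tween-20.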

Sequence of Ubiquitin carboxyl-terminal hydrolase 1 (Homo sapiens) (O94782 whole entry, looked up): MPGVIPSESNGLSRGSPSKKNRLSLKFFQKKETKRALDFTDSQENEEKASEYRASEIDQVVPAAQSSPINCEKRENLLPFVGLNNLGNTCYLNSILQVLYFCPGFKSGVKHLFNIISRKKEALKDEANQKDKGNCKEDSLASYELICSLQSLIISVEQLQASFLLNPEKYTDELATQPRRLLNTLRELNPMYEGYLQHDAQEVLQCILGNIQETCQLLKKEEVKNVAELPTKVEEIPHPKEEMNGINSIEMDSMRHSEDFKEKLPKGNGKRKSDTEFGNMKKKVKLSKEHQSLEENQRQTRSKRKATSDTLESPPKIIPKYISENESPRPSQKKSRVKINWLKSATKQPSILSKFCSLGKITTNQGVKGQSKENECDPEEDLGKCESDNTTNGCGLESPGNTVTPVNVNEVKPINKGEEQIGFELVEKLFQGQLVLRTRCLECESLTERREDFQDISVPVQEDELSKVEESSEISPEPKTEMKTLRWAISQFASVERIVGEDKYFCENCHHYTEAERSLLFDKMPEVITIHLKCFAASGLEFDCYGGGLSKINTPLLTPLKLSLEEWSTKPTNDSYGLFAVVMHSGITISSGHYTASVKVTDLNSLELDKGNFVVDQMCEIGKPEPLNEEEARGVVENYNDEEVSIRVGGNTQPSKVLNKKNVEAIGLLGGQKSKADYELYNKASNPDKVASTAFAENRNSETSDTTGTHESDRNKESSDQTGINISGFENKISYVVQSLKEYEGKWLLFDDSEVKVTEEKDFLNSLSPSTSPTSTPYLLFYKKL

Structure (SMILES)	Potency
COc1cc(C=O)ccc1O	inactive
O=C(CCCCC(=O)Nc1c(I)cc(I)c(C(=O)O)c1I)Nc1c(I)cc(I)c(C(=O)O)c1I	inactive
CC(=O)OCC[N+](C)(C)C	inactive
O=C(Nc1ccc(Cl)cc1)Nc1ccc(Cl)c(Cl)c1	inactive
OC(CCCN1CCCCC1)(c1ccccc1)c1ccccc1	inactive
CN1CCC(Nc2ncc3ncnc(Nc4ccc(F)c(Cl)c4)c3n2)CC1	inactive
O=S(=O)(O)c1ccc2nc(-c3ccccc3)[nH]c2c1	inactive
Cc1ccc2c(Cl)cc(Cl)c(O)c2n1	inactive
COC(=O)c1c(Cl)c(Cl)c(C(=O)OC)c(Cl)c1Cl	inactive
Nc1ccc2cc3ccc(N)cc3nc2c1	inactive
CN1CCCN(C(c2ccccc2)c2ccc(Cl)cc2)CC1 (stereo unspecified)	inactive
Cc1ncc(CO)c(CO)c1O	inactive
NCC(=O)O	inactive
CC(=O)OC/C=C(C)/C=C/C=C(C)/C=C/C1=C(C)CCCC1(C)C	inactive
Nc1c[n+](N2CCOCC2)no1	inactive
Nc1c2ccccc2nc2ccccc12	inactive
OCc1c[nH]c2ccccc12	inactive
C[C@@H](C1=C(CCN(C)C)Cc2ccccc21)c1ccccn1	inactive
Nc1ncnc2nc[nH]c12	inactive
Cc1ccc(O)cc1	inactive
C1N2CN3CN1CN(C2)C3	inactive
